The chains are these.
B1: VH:VL chains; a variant is named by its letters at X, in order (parent)
chain 1: QVQLVQSGAEVKKPGASVKVSCKASGYTFTDYXMHWVRQAPGQGLEWMGXVNPNXXXTTYNQKFEGRVTMTTDTSTSTAYMELRSLRSDDTAVYYCARXNXLDXWGQGTTVTVSS
chain 2: DIQMTQSPSSLSASVGDRVTITCSVSSSVSSIYLHWYQQKPGKAPKLLIYSTSNLASGVPSRFSGSGSGTDFTLTISSLQPEDFATYYCQVYSGYPLTFGGGTKVEIK

Results on 138 variants are retold here after the emibetuzumab library of Makowski et al. (2022).

The other results are listed elsewhere or left out. The true hit rate is not given.

The variants in the assay derive from B1. Briefly: yeast display scFab, FACS + sequencing. Conditions: with MET. In outline: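 Antigen binding was called positive for sequences present in both antigen-positive samples and negative for those present only in the input. These calls came from deep sequencing, in two replicates, of round-3 sorted and input populations from a heavy-chain CDR mutant scFab yeast surface library. The library was first enriched twice magnetically on HGFR-Fc-coated Protein A beads and then by FACS, gating the top 50% antigen-positive cells after 3 h labelling at room temperature with 1 nM HGFR-Fc plus anti-Myc in PBSB with 1% milk.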
As for DTKAADWY, the antigen binding call is on record as “no binding”. VKEGGDVV: the antigen binding call is “no binding”. As for YAGKDDWV, the antigen binding call was “no binding”.

Turning to YKRESAAV, the antigen binding call is recorded as “binds”. Regarding YERESAAV, the antigen binding call was “no binding”.

YKGKDSSV: the antigen binding call is “binds”. The value for YKRESSSV was “binds”; that for YGRTSAAV was “no binding”; that for VEGTSSSV was “no binding”. Regarding FEGGTDVV, the antigen binding call is recorded as “no binding”. For YKGRGYGF, the antigen binding call is on record as “no binding”.

As for YKGRGAAF, the antigen binding call is “binds”. For YKGRGSAF, the antigen binding call is listed as “binds”.

As to YKGRGAGF, the antigen binding call is listed as “binds”. DAGRSDLV chain 1 R67H: the antigen binding call is listed as “no binding”.

Consider SAGEGDVY, for which the antigen binding call is on record as “no binding”. Consider FAKEGFWD, for which the antigen binding call is reported as “no binding”. The entry for VRTRGSGV is “binds”. For the variant VETRSSSV, the antigen binding call is “no binding”. For VETEGSGV, the antigen binding call is recorded as “no binding”. For the variant VRTRSSGV, the antigen binding call is given as “binds”. The entry for VRERGDGV is “no binding”; for VRTADVGV it is “no binding”. Regarding DGGTNAGD, the antigen binding call was “no binding”. In the case of YTEKGVGV, the antigen binding call is “no binding”. In the case of DATGGSSV, the antigen binding call is listed as “no binding”.

On to DREEGSSA, for which the antigen binding call is on record as “no binding”. Take YREKGSSA: the antigen binding call is recorded as “binds”. Take YTTGGSSA: the antigen binding call is recorded as “no binding”. Take VAEKGSSA: the antigen binding call was “no binding”. In the case of YRTGGSSV, the antigen binding call is reported as “binds”. The value for YREKGSSV was “binds”; that for DTKRTAVA was “no binding”. In the case of ATTKSAGD, the antigen binding call is recorded as “no binding”. In the case of YRRGGVGV, the antigen binding call is recorded as “binds”. Turning to DARGGFGV, the antigen binding call is “no binding”. Consider DREEGVGV, for which the antigen binding call is listed as “no binding”.

In the case of YRRGGAGV, the antigen binding call is recorded as “binds”. The value for YRRGGFGV was “binds”; that for YRRGSVGV was “no binding”; that for YRGKDVGV was “binds”. The value for VEGGGDVV was “no binding”; that for SEEEGASV was “no binding”. As for YKAGGAWD, the antigen binding call is on record as “binds”. Consider YAARGAWD, for which the antigen binding call is “no binding”. The value for YKARGAWD was “binds”. Turning to YKARGSLV, the antigen binding call is given as “binds”. Consider YKGRGSLY, for which the antigen binding call is recorded as “binds”. YKGRGALY: the antigen binding call is listed as “binds”.

With DKEGGSLV, the antigen binding call is “no binding”. Take YKARGSLY: the antigen binding call was “binds”.

In the case of YKGRAALY, the antigen binding call was “no binding”. As for SKERGSLV, the antigen binding call is reported as “no binding”.

Regarding ATGRADWA, the antigen binding call is recorded as “no binding”.

For VTETGDSV, the antigen binding call is “no binding”. Turning to YTGEDDVY, the antigen binding call is reported as “no binding”. In the case of YAGKSAGD, the antigen binding call is on record as “no binding”.

In the case of YRGKAAGD, the antigen binding call is “binds”. On to YTGTSAGD, for which the antigen binding call was “no binding”. For the variant YRGKASGD, the antigen binding call was “binds”. On to FRRRGAWA, for which the antigen binding call was “binds”. The entry for YRRRGAWA is “binds”; for YRRRGSWA it is “binds”. On to FRRKDDWA, for which the antigen binding call was “no binding”.

As to YRRRGYWA, the antigen binding call is listed as “binds”. Consider ATGEDDVY, for which the antigen binding call is given as “no binding”.

On to DEGGTDGY, for which the antigen binding call is recorded as “no binding”. Turning to FARKGDGV, the antigen binding call is on record as “no binding”. Take YRREGDWA: the antigen binding call was “no binding”.

As for YRRRGVWA, the antigen binding call is “binds”.

As to SARRGDWA, the antigen binding call is “no binding”. For the variant YRRRGDWA, the antigen binding call is “binds”.

DATGGDGV: the antigen binding call is “no binding”. Regarding FARGGDAV, the antigen binding call was “no binding”. For FRRRGALD, the antigen binding call is given as “binds”. FRRRGAVD: the antigen binding call is on record as “binds”. The entry for FAGRGALD is “no binding”. In the case of FRRGGSAF, the antigen binding call is “binds”. As to FRRRGAAD, the antigen binding call is “binds”.

FARKSYGA: the antigen binding call was “no binding”. As for AETKGDGV, the antigen binding call is listed as “no binding”. With YGTATFLV, the antigen binding call was “no binding”. In the case of VRTKDFSY, the antigen binding call is given as “no binding”. Consider FGATSFSV, for which the antigen binding call was “no binding”. For the variant FAGGDYGS, the antigen binding call is listed as “no binding”. Take DTAGDAVV: the antigen binding call was “no binding”.

Consider FRRGGSAD, for which the antigen binding call is recorded as “binds”.

On to FARGGSAD, for which the antigen binding call is on record as “no binding”.

With DARGGSAD, the antigen binding call was “no binding”. On to YRRRGSAD, for which the antigen binding call is “binds”. The entry for FRRRGSAD is “binds”; for YRRKGSVD it is “binds”; for YRAKGSVD it is “binds”. Take DRAGDSVD: the antigen binding call was “no binding”. The entry for YRAGDSVD is “binds”; for FKGKGAVA it is “no binding”. Regarding YTTGGAVA, the antigen binding call is recorded as “no binding”.

VKGAGSVV: the antigen binding call is recorded as “no binding”.

For SKGKGAVA, the antigen binding call is “no binding”. As for YKTRSAVA, the antigen binding call was “binds”. Turning to YKGKGAVA, the antigen binding call is “binds”.

Take FKGRGAVD: the antigen binding call was “binds”. Turning to YKTGNDVA, the antigen binding call is “no binding”.

For YAGTGAVA, the antigen binding call is given as “no binding”.

With YKGKGSVV, the antigen binding call is “binds”.

In the case of DTKAASWA, the antigen binding call is given as “no binding”. For the variant YKGKGSVA, the antigen binding call was “binds”. FKAGGAVA: the antigen binding call is on record as “binds”. As to FKGEGDVA, the antigen binding call was “no binding”. The entry for AATGSAWA is “no binding”; for DRGRDAGD it is “no binding”.

With DAARGAGD, the antigen binding call is listed as “no binding”.

With DAGEAAGD, the antigen binding call is given as “no binding”. As to FRGGSAVD, the antigen binding call is listed as “binds”. In the case of DRTTNAGD, the antigen binding call was “no binding”. On to DKGGAAGD, for which the antigen binding call was “no binding”. For the variant DRGGSAGD, the antigen binding call is listed as “binds”. Regarding DAGGGAGD, the antigen binding call was “no binding”. Take DRGEGAGD chain 1 G42D: the antigen binding call is “binds”. As for DRAGGAGD, the antigen binding call is given as “binds”.

Consider VRGGSDVD, for which the antigen binding call is reported as “no binding”. On to FAGRDVGV, for which the antigen binding call is “no binding”.

For the variant SGKGGSAY, the antigen binding call is “no binding”. On to FTGGAAGD, for which the antigen binding call is “no binding”.

Regarding FRGADFGD, the antigen binding call is “no binding”. For the variant FRKGSAVD, the antigen binding call is on record as “binds”. The value for FRGGSAGD was “binds”.

Take DAGGADAY: the antigen binding call was “no binding”. FTGGASGV chain 1 V111I: the antigen binding call was “no binding”. Turning to YKGRGASV, the antigen binding call is “binds”. For the variant VEGTSASV, the antigen binding call is reported as “no binding”.

As to YKAGDVSV, the antigen binding call is “no binding”. For YKAKGASV, the antigen binding call is listed as “binds”. For VKGRAFSV, the antigen binding call was “no binding”. YEGGGFSV: the antigen binding call is given as “no binding”.

In the case of YGGGGASV, the antigen binding call is on record as “binds”.

Consider YGGGGDVV, for which the antigen binding call is on record as “no binding”. As to VKGRGASV, the antigen binding call is given as “binds”.
